Laboratory results taken from PubChem BioAssay (NCI).
Compounds without any hit were thinned out: in the full panel of roughly 83,000, 20% have a hit.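 48-hour exposure, single concentration, 96-well plates; percent growth endpoint where 0 means no net growth. Active: below 10.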 The source made the active and inactive calls.

Tested on: IGROV1 ovarian
Test: NCI-60 one-dose screen, 48 h (100 = growth as untreated, 0 = no growth, -100 = all killed)
Settings: 10 µM
Experimental: Growth inhibition of the IGROV1 human tumor cell line is measured as a screen for anti-cancer activity. Cells are grown in 96 well plates and exposed to the test compound for 48 hours. Compounds are tested at a single concentration, which is 10^-5 M for most compounds. The reported endpoint is percent growth (GI% or GIPRCNT), where numbers from 0 - 100% represent growth inhibition, and numbers from -100% - 0 represent cell death. For example, a value of 40 represents 60% growth inhibition. A value of 0 means no net growth occurred over the course of the experiment. A value of -40 indicates 40% of cells at the beginning of the experiment died by the end of the experiment. A value of -100 means all cells are dead at the end of the experiment.
NCI-60 Human Tumor Cell Lines Screen was performed using the standard one-dose NCI protocol, which is described in more detail at https://dtp.cancer.gov/discovery_development/nci-60/default.htm.
Compounds with GIPRCNT values below 10 were considered active. Activity score was based on GIPRCNT using the following formula: […]
Score is 0 for GIPRCNT values of 100 or above, 50 for GIPRCNT values of 0, and 100 for GIPRCNT values of -100.

`O=C(O)C1[O][Sb][O]C1C(=O)O` (stereo not given) was tested. Which growth did it give?
The growth was 81.8% (inactive).

Which growth does the source give for `[Cl][Hg][n]1cnc2c(Cl)c(Cl)c(Cl)cc21` here?
Its growth is 99.7% (inactive).

For `Fc1ccc(C2=NN(c3ccccc3)C(c3sc(N(CCCl)CCCl)nc3Cl)C2)cc1` (stereo not given), which growth is on record?
The growth was 82.7% (inactive).

For `CNC(=O)Oc1ccccc1`, which growth is on record?
The growth was 116% (inactive).

For `CC(=O)C1C(=O)N(C)C(=O)N(C)C1=O`, which growth is on record?
The growth was 113% (inactive).

Which growth does the source give for `COc1cc(N(CCCl)CCCl)ccc1C=Nc1ccccc1C(=O)O` here?
Its growth is 84.1% (inactive).

Which growth does the source give for `CCC1CN1P(=O)(OCCOC)N1CC1CC` (stereo not given) here?
Its growth is 111% (inactive).

How did the growth turn out when `c1ccc2nc(OCCN3CC3)ccc2c1` was run?
The growth was 35.1% (inactive).

`NC(=O)SCC(=O)Nc1ccc([As](=O)(O)O)cc1` was tested. Which growth did it give?
Its growth is 65.5% (inactive).

`C/C(=C\C(=O)O[C@H]1[C@@H]2[C@H](C)CC[C@H]2[C@]2(C)O[C@@]1(C1CCCCC1)C[C@H]2OC(=O)CO)c1ccccc1` was tested. Which growth did it give?
Its growth is 71.1% (inactive).

With `C/C(=N/OC(=O)N(C)C)c1cc(Cl)ccc1Cl` as the compound, how does the growth read?
Its growth is 104% (inactive).

Which growth does the source give for `CC1COC(=O)C1` (stereo not given) here?
Its growth is 103% (inactive).

For `O=S(=O)(F)c1ncnc2nc[nH]c12`, which growth is on record?
Its growth is 103% (inactive).

How did the growth turn out when `CCC[CH2][Sn]([CH2]CCC)([CH2]CCC)[O]C(=O)CC` was run?
The growth was -80.2% (active).

How did the growth turn out when `CCC(C)/C=C(C)/C=C/C(=O)c1c(O)c(-c2ccc(O)cc2)c[nH]c1=O` (stereo not given) was run?
Its growth is 40.7% (inactive).

For `O=C(N/N=C/c1ccc([N+](=O)[O-])o1)c1cc([N+](=O)[O-])cc([N+](=O)[O-])c1O`, which growth is on record?
Its growth is 97% (inactive).

For `CC(CC(C#N)(c1ccccc1)c1ccccc1)N1CCOCC1` (stereo not given), which growth is on record?
The growth was 102% (inactive).

How did the growth turn out when `COc1ccc(C(c2ccc(OC)cc2)C(Cl)(Cl)Cl)cc1` was run?
Its growth is 76.4% (inactive).

Which growth does the source give for `O=C1NC(=O)C(CN2C(=O)C3(c4ccccc42)[C@H](Cl)C(=O)N3c2ccccc2)C(=O)N1` (stereo not given in full) here?
Its growth is 49.4% (inactive).

How did the growth turn out when `O=CC(Br)C(Br)c1ccccc1` (stereo not given) was run?
Its growth is 74.8% (inactive).

Which growth does the source give for `CCN1CC2(CN(CC)C1=S)C(=O)NC(=O)NC2=O` here?
The growth was 103% (inactive).

Which growth does the source give for `CNC(=O)O/N=C(/C)c1ccc(Cl)cc1` here?
The growth was 101% (inactive).

With `CC1(C)N=C(N)N=C(N)N1c1ccc(CCCCc2ccc(Cl)cc2S(=O)(=O)F)c(Cl)c1` as the compound, how does the growth read?
The growth was 30.7% (inactive).

Which growth does the source give for `Cc1cc(N(CCCl)CCCl)ccc1C=Nc1ccc2ccccc2c1` here?
Its growth is 63% (inactive).

Which growth does the source give for `C[CH2][Pb]([CH2]C)([CH2]C)[O]C(=O)c1ccc(N)cc1` here?
The growth was 61.9% (inactive).

Which growth does the source give for `Cc1cc(C)nc(C)c1.[Cl][Hg][Cl]` here?
The growth was 106% (inactive).

How did the growth turn out when `CC(C)(C)[Si](C)(C)OC1[C@@H](O[Si](C)(C)C(C)(C)C)[C@@H](CNC(=O)NC(=O)CF)O[C@H]1n1cnc2c(NC(=O)Nc3ccccc3)ncnc21` (stereo not given in full) was run?
Its growth is 72.9% (inactive).

How did the growth turn out when `CCOc1cc(/C=N\Nc2nnc(C)n2N)c(C)cc1N(CCCl)CCCl` was run?
Its growth is 12.3% (inactive).

`O=C1NC(=O)C(Cc2ccccc2)(Cc2ccccc2)C(=O)N1` was tested. Which growth did it give?
The growth was 114% (inactive).

How did the growth turn out when `CC1(C)N=C(N)N=C(N)N1c1ccc(CCCCc2ccc(S(=O)(=O)F)cc2)c(Cl)c1` was run?
The growth was 29.1% (inactive).

Which growth does the source give for `CCC(CC)(c1ccccc1)C(OC(N)=O)c1ccccc1` (stereo not given) here?
Its growth is 73.4% (inactive).

How did the growth turn out when `COc1cc(C2CC(=O)Nc3nc(N)[se]c32)cc(OC)c1OC` (stereo not given) was run?
Its growth is 62% (inactive).

`NC(=O)OCC(CO)(c1ccccc1)c1ccccc1` was tested. Which growth did it give?
Its growth is 103% (inactive).

With `O=C(O)CC(Br)C(=O)CBr` (stereo not given) as the compound, how does the growth read?
The growth was 109% (inactive).

`C[C@]12CCc3sc(-c4ccc(Cl)cc4)nc3C1=CC[C@@H]1[C@@H]2CC[C@]2(C)C(=O)CC[C@@H]12` was tested. Which growth did it give?
Its growth is 92.5% (inactive).

How did the growth turn out when `CCOP(=O)(OCC)Oc1ccc(Sc2ccc(OP(=O)(OCC)OCC)cc2)cc1` was run?
Its growth is 98% (inactive).

How did the growth turn out when `CC1([N+](=O)[O-])COP(=O)(Nc2ccc(F)cc2)OC1` (stereo not given) was run?
Its growth is 103% (inactive).

Which growth does the source give for `CCN(CC)CCOc1c(C(C)C)cccc1C(C)C` here?
Its growth is 101% (inactive).

Which growth does the source give for `COc1ccc(C(=O)c2ccc([As]=O)cc2)cc1` (stereo not given) here?
Its growth is -29.3% (active).

Which growth does the source give for `COC1=CC(=O)OC(CCc2ccc3c(c2)OCO3)C1` (stereo not given) here?
Its growth is 116% (inactive).
